In PubChem BioAssay AID588335 (The Scripps Research Institute Molecular Screening Center, 2011):
The whole screen tested about 360,000 compounds, of which about 4,500 (1.2%) were called active. Rule as the data show it: active = inhibition above about 30%; inactive = the rest. The entries come from a sample that favours actives as a whole.

Assay: inhibition of GDH and TPI enzymes – biochemical, absorbance, full deck, artefact control for M. tuberculosis FBA inhibitor project, primary screen (AID 588335);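 also: 0% = DMSO wells and 100% = wells lacking the enzyme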
Conditions: GDH-TPI coupled enzyme counterscreen, NADH absorbance; at 4.8 µM; hits give high values
For `Cc1cccc(C)c1NC(=O)CNC(=O)c1ccc(N2CCOCC2)c([N+](=O)[O-])c1`, the inhibition was 1.79% (inactive). With `Cc1cc(C)cc(OCC(=O)NNC(=O)c2cc3ccccc3oc2=O)c1` the inhibition was 11.9% (inactive). With `COC(=O)c1cnn2c(C(F)(F)F)cc(-c3ccco3)nc12` the inhibition was 16.7% (inactive). With `CC(C)CN(C(=O)COC(=O)c1ccc2ccccc2c1)c1c(N)n(Cc2ccccc2)c(=O)[nH]c1=O` the inhibition was 2.15% (inactive). For `COc1cc(/C=N/NC(=S)Nc2cccnc2)cc(OC)c1O`, the inhibition was 31.5% (active). For `CCC1CCCCN1CCCNC(=O)c1cc2c(Cl)nc3ccccc3c2s1` (stereo not drawn), the inhibition was 0.39% (inactive). For `COc1ccc(C#Cc2c(-c3ccc(OC)cc3)oc3ccc(-c4ccc5c(c4)OCO5)cc23)cc1`, the inhibition was 5.83% (inactive). For `C/C(=C\C(=O)c1cccnc1)Nc1ccc(C)c(C)c1`, the inhibition was 31.1% (active). For `COc1ccccc1Oc1ccc(N/C=C2/CCCC2=O)cc1`, the inhibition was 33.3% (active). In the case of `CCN(CC)C(=O)C(C)N1c2cccc3cccc(c23)S1(=O)=O` (stereo not drawn), the inhibition was 9.73% (inactive). With `Cc1cc(=O)oc2c3c(cc(OCC(=O)NCCC(=O)N[C@@H](C)C(=O)O)c12)OC(C)(C)CC3` the inhibition was 15.1% (inactive). With `CC(C)(C)NC(=O)CSc1nnc(NC(=O)CCc2ccccc2)s1` the inhibition was 4.27% (inactive). For `O=C(NCc1ccco1)/C(=C/c1cccc([N+](=O)[O-])c1)NC(=O)c1ccco1`, the inhibition was -4.48% (inactive). With `O=C(Nc1ccc(C(=O)O)cc1)/C(=C/c1ccc([N+](=O)[O-])cc1)NC(=O)c1ccccc1` the inhibition was 32.9% (active). For `CN1CCN(CCNC(=O)Nc2ccccc2[N+](=O)[O-])CC1`, the inhibition was 1.97% (inactive). For `COc1ccc(/C=C(\NC(=O)c2ccccc2)C(=O)NCCN2CCOCC2)cc1OC`, the inhibition was 14.8% (inactive). In the case of `CCCCc1ccc(S(N)(=O)=O)cc1`, the inhibition was 1.6% (inactive). For `CC(C)n1c(SCC(=O)Nc2ccccc2N2CCCCC2)nc2c1c(=O)n(C)c(=O)n2C`, the inhibition was 2.5% (inactive). For `COc1ccc(OC)c(/C=C/C(=O)c2ccc3c(c2)OCO3)c1`, the inhibition was 7.32% (inactive). With `COc1cc2c(cc1OC)/C(=C/C(=O)c1ccc(NC(C)=O)cc1)NCC2` the inhibition was 14% (inactive). For `CCC1CCCCN1S(=O)(=O)Cc1ccccc1Cl` (stereo not drawn), the inhibition was 0.61% (inactive). With `COc1ccc(NC(=O)C2=CC(c3ccc(OC)c(OC)c3)=NS(=O)(=O)N2C)cc1` the inhibition was 32.7% (active). With `COc1cc(Cn2c3ccc(NC(=O)CC(C)c4ccccc4)cc3c(=O)n2C)ccc1F` (stereo not drawn) the inhibition was 4% (inactive). With `O=C(N/N=C/c1ccoc1)c1ccc(Cl)cc1Cl` the inhibition was -4.38% (inactive). In the case of `O=C(NCc1ccccc1Cl)C1CCN(c2ncnc3c2nc2n3CCCCC2)CC1`, the inhibition was -11.1% (inactive). With `O=c1[nH]c(/C=C\c2cccc(C(F)(F)F)c2)nc(O)c1[N+](=O)[O-]` the inhibition was 16.2% (inactive). For `CCN(CC)c1ccc(C(=O)OCC(=O)c2ccco2)cc1`, the inhibition was 31.4% (active). For `CCOc1ccccc1NC(=O)C1CCCN(S(=O)(=O)c2ccccc2)C1` (stereo not drawn), the inhibition was 11.6% (inactive). In the case of `O=C(N/N=C/c1ccc2c(c1)OCO2)c1ccc(Cn2cc([N+](=O)[O-])cn2)o1`, the inhibition was 43.3% (active). In the case of `[O-][N+]12CCCCC1CCCC2CO` (stereo not drawn), the inhibition was -10.3% (inactive). In the case of `C=CCc1cccc2cc(C(=O)OCC)c(=O)oc12`, the inhibition was 10.2% (inactive). In the case of `O=c1c2ccccc2c(-c2ccccc2)nn1-c1ccccn1`, the inhibition was 1.89% (inactive). With `Cc1cc(C)c2c(-c3ccc(F)cc3)c(C#N)c(=O)n(C)c2n1` the inhibition was 12.6% (inactive). In the case of `COc1ccc([C@H]2CC(=O)C=C(/C=C/c3ccc(Cl)cc3)C2)cc1`, the inhibition was 2.59% (inactive). For `O=C(CN1CCN(Cc2ccccc2)CC1)Nc1ccc(F)c(F)c1`, the inhibition was -9.79% (inactive). In the case of `CC(=O)c1sc(N/N=C/c2ccc(C(C)C)cc2)nc1C`, the inhibition was 8.98% (inactive). With `CC(=O)c1ccc(OCCCC(=O)Nc2ccc(C)c(S(=O)(=O)N3CCOCC3)c2)cc1` the inhibition was 7.22% (inactive). In the case of `O=C1NC(c2ccccc2)Cc2ccncc21` (stereo not drawn), the inhibition was 13.4% (inactive). With `Cc1cc(C)n(-c2nnc(C)n2NC(=O)c2cccc(Cl)c2)n1` the inhibition was -3.66% (inactive). With `CN(C)CCCOc1ccc(-c2ccc3nccn3c2)cn1` the inhibition was 6.19% (inactive). With `COc1ccc(/C=C/C(=O)c2cc(Br)ccc(=O)c2O)cc1` the inhibition was 55.6% (active). In the case of `O=C1c2ccccc2-c2ccccc2NC1O` (stereo not drawn), the inhibition was -4.42% (inactive). With `Cc1cc(C)c(C)c(S(=O)(=O)N2CCN(C(=O)c3ccc4c(=O)n5c(nc4c3)CCC5)CC2)c1C` the inhibition was 5.92% (inactive). For `Cn1c(SCC(=O)Nc2ccc(Cl)cc2)nc(O)cc1=O`, the inhibition was 4.39% (inactive). With `Nc1cc(C(=O)N2CCN(c3ccccc3Cl)CC2)ccc1N1CC2CC(C1)c1cccc(=O)n1C2` (stereo not drawn) the inhibition was 8.04% (inactive). With `CC(C)CC1C(=O)N(Cc2cn(Cc3ccco3)nn2)CCS(=O)(=O)N1Cc1ccc(-c2ccc(Cl)c(Cl)c2)cc1` (stereo not drawn) the inhibition was -1.42% (inactive). For `COc1ccc(C(=O)Nc2ccc(C3(C#N)CCCC3)cc2)cc1OC`, the inhibition was 9.36% (inactive). With `COC(=O)c1cccc(NC(=O)CSc2nc(C)cc(=O)[nH]2)c1` the inhibition was -11.5% (inactive). For `C=CCNC(=S)/N=c1/ccccn1Cc1ccccc1`, the inhibition was 33.6% (active). For `COc1ccc(NC(=O)CCCNC(=O)Cn2cnc3sc4c(c3c2=O)CCCC4)cc1OC`, the inhibition was 4.67% (inactive). In the case of `COC(=O)c1[nH]c2ccc(Br)cc2c1NC(=O)Oc1ccccc1`, the inhibition was 8.96% (inactive). For `CCOc1ccc(C(C(=O)NCCOC)N(CCOC)C(=O)CCC(=O)Nc2ccccn2)cc1` (stereo not drawn), the inhibition was 5.17% (inactive). With `CCn1c(NC(=O)c2nn(C)cc2Br)nc2ccccc21` the inhibition was 6.37% (inactive). With `CCN(CC)c1ccc(/C=N/Nc2nc(C)cc(C)n2)c(O)c1` the inhibition was 31.7% (active). For `Cc1ccc(C(=O)Nc2ccn(C)n2)cc1`, the inhibition was -9.27% (inactive). In the case of `CNC(=S)N/N=C/c1cn(Cc2ccc(C)cc2)c2ccccc12`, the inhibition was 37% (active). In the case of `COc1ccc(C2/C(=C(/O)c3ccc(OC(C)C)cc3)C(=O)C(=O)N2CCCN2CCOCC2)cc1` (stereo not drawn), the inhibition was 11.5% (inactive). For `COCCNc1cc(NCCOC)c([N+](=O)[O-])cc1[N+](=O)[O-]`, the inhibition was 15.1% (inactive).
